The text below walks through data of publication PMC4336329 (PLoS ONE, 2015).

The structures appear in SMILES notation. The campaign covered roughly 310,000 compounds. About 14,000 (4.5%) showed an effect of 50% or more. The effect is printed as a negative number. What follows is part of a selection rich in strong results, with near analogues and random picks from the rest.
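Further: peak tail current of the secondary pulse compared with the same well before compound.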

The target of this assay is human ether-à-go-go-related gene (hERG) potassium channel (human, UniProt Q12809). The experiment in a line: primary screen, population patch clamp on CHO cells stably expressing hERG; higher = less effect of the substance.
Sequence of human ether-à-go-go-related gene (hERG) potassium channel (Q12809 whole entry, looked up): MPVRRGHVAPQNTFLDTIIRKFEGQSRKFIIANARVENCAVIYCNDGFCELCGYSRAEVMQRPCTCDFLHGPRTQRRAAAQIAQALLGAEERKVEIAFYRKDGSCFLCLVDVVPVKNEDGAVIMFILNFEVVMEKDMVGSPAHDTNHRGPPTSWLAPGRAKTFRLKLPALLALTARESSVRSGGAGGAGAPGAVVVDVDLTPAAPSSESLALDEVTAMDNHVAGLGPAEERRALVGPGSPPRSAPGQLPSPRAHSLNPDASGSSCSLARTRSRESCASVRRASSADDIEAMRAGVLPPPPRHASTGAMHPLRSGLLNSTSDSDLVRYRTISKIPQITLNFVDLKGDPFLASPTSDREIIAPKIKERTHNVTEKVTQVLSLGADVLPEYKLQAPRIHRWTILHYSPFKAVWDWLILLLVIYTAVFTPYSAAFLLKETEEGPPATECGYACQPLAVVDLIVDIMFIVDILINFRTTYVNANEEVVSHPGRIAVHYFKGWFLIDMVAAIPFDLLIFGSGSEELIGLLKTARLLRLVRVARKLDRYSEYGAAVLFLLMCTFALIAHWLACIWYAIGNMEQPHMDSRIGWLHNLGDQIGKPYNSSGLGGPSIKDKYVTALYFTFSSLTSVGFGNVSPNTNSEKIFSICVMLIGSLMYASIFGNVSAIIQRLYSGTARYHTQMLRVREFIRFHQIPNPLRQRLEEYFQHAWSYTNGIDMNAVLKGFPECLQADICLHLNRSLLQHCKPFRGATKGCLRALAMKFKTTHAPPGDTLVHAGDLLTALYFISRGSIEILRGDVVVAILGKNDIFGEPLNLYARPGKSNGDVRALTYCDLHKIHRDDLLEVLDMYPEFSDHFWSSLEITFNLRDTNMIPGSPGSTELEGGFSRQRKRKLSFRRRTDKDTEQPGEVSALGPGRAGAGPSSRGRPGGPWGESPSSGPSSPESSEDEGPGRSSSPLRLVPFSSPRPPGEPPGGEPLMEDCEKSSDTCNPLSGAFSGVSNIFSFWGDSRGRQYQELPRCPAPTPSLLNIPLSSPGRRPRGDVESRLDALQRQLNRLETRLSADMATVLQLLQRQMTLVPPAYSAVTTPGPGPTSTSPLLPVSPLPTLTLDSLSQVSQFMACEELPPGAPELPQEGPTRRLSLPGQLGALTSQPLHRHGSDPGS
As for `CC12CN(C(=O)c3cccc([N+](=O)[O-])c3)C3(C#N)CC1CCC23C` (centres unmarked), the “hERG current change (%, negative = inhibition) at 10uM” value was determined as 5.65%. For `COc1ccc(N2CCN(C(=O)CNC(=O)Cc3ccccc3)CC2)cc1`, the “hERG current change (%, negative = inhibition) at 10uM” value is given as -13.3%.

As for `COc1ccc2nc(C)cc(NCc3ccc(F)cc3)c2c1`, the “hERG current change (%, negative = inhibition) at 10uM” value is recorded as -61.6%. `COc1cccc(-c2nnc(SCC(=O)Nc3ccc4c(c3)OCCO4)n2Cc2ccco2)c1`: the “hERG current change (%, negative = inhibition) at 10uM” value is reported as -15.1%.

Regarding `COc1ccc(S(=O)(=O)N2CCCCCC2)cc1C(=O)N(C)Cc1ccccc1F`, the “hERG current change (%, negative = inhibition) at 10uM” value is listed as -53.2%.

For `Cc1cccc(C)c1NC(=O)COC(=O)c1cc(=O)c2ccccc2o1`, the “hERG current change (%, negative = inhibition) at 10uM” value is 5.2%. For `CCN(CC)S(=O)(=O)c1ccc2c(c1)c(=O)c(C(=O)NCCN(C)CCc1ccccc1)cn2C`, the “hERG current change (%, negative = inhibition) at 10uM” value is recorded as -67.1%.

As for `Cc1ccc(-n2c(C)c(C)c3c(NCCO)ncnc32)cc1`, the “hERG current change (%, negative = inhibition) at 10uM” value is recorded as 6.27%. For `COC(=O)c1cc(C)nc2c1C(=O)C(=O)C=C2N1CCOCC1`, the “hERG current change (%, negative = inhibition) at 10uM” value is given as -2.1%. Consider `NS(=O)(=O)c1ccc(NN=C2CCN(Cc3ccccc3)CC2)c([N+](=O)[O-])c1`, for which the “hERG current change (%, negative = inhibition) at 10uM” value is -17.6%. Next, `O=C(Cn1nc(-c2ccccc2)ccc1=O)NCCN1CCN(c2cccc(Cl)c2)CC1`: -24.4%; `Cc1ccc(Nc2nnc(SCc3ccccc3)s2)cc1`: 11.9%. Next, `COC(=O)CCCC(=O)NC1CCCN(C2Cc3ccccc3C2)C1` (centres unmarked): -10.6%; `C[C@@]12CCC3[C@@](CCC4[C@@]3(C)CCC[C@@]4(C)C(=O)N3CCCCC3)(CC1=O)C2` (some centres unmarked): 7.27%. As for `COCCCNC(=O)c1ccc(CS(=O)(=O)c2ccc(OC)cc2)o1`, the “hERG current change (%, negative = inhibition) at 10uM” value is recorded as 5.86%. Turning to `CC1(C)CC(=O)N(CC(=O)O)c2ccccc2S1(=O)=O`, the “hERG current change (%, negative = inhibition) at 10uM” value is 3.52%.

With `CC1CCCN(C(=O)CSc2nnc(-c3cccnc3)n2C2CCCCC2)C1` (centres unmarked), the “hERG current change (%, negative = inhibition) at 10uM” value is reported as -13.4%. Turning to `Cl.OC(CN1C2=NCCCN2c2ccccc21)c1ccc(Br)cc1` (centres unmarked), the “hERG current change (%, negative = inhibition) at 10uM” value is recorded as -83.9%.

`COc1ccccc1N1CCN(CC(O)c2ccccc2)CC1` (centres unmarked): the “hERG current change (%, negative = inhibition) at 10uM” value was -8.46%. Turning to `CCOc1ccc2nc(N3CCC(C(=O)N4CCN(c5ccccn5)CC4)CC3)sc2c1`, the “hERG current change (%, negative = inhibition) at 10uM” value is -45.7%. In the case of `COc1ccc(OCCN2C(=O)NC3(CCc4ccccc4C3)C2=O)cc1` (centres unmarked), the “hERG current change (%, negative = inhibition) at 10uM” value amounted to -49.7%. In the case of `CN(Cc1ccccc1)C(=O)C1CCCN(Cc2ccc(Cl)cc2)C1.O=C(O)C(=O)O` (centres unmarked), the “hERG current change (%, negative = inhibition) at 10uM” value is given as -71%.

For `C=CCn1c(CSCc2ccccc2)nnc1SCC(=O)N1CCN(c2ccccc2)CC1`, the “hERG current change (%, negative = inhibition) at 10uM” value is on record as -23.6%.

Turning to `Cc1ccc2nc(N(CCN(C)C)C(=O)c3cc(Cl)sc3Cl)sc2c1.Cl`, the “hERG current change (%, negative = inhibition) at 10uM” value is listed as 7.55%. Take `CON(C)S(=O)(=O)c1cccc(C(=O)NC2CCSc3ccccc32)c1` (centres unmarked): the “hERG current change (%, negative = inhibition) at 10uM” value is recorded as -9.64%. For the compound `Cc1cccc(C)c1NC(=O)CNC(=O)C(Cc1ccccc1)NC(=O)c1ccccc1` (centres unmarked), the “hERG current change (%, negative = inhibition) at 10uM” value is listed as 13.5%. Take `CC(=O)Nc1cc(C)nn1-c1nc(C)cc(C)n1`: the “hERG current change (%, negative = inhibition) at 10uM” value is on record as 25.4%.

Consider `N#C/C(=C\c1c[nH]c2ccccc12)c1nnc2n1CCCCC2`, for which the “hERG current change (%, negative = inhibition) at 10uM” value is -29.5%. As for `Cc1ccc(-c2cc(C(=O)NCCCn3ccnc3)c3cc(Br)ccc3n2)o1`, the “hERG current change (%, negative = inhibition) at 10uM” value is -73.8%. Consider `Cc1ccc(-n2nc3c(=O)n(CC(=O)NCc4ccc(C)o4)nc(C)c3c2C)cc1`, for which the “hERG current change (%, negative = inhibition) at 10uM” value was found to be 13.1%.

Take `Cc1nn(C)c(C(=O)N2CCN(C(=O)c3ccco3)CC2)c1[N+](=O)[O-]`: the “hERG current change (%, negative = inhibition) at 10uM” value is recorded as 8.95%. The same measure for `CCCCOC(=O)c1nc(Cl)c(Cl)c(N)c1Cl`: -0.0656%; for `CCOC(=O)c1ccccc1NC(=O)COC(=O)c1ccccc1C(=O)N(C)c1ccccc1`: -23.5%. As to `COc1ccc(-c2cc(C(F)(F)F)nc(N3CCCCCC3)n2)cc1`, the “hERG current change (%, negative = inhibition) at 10uM” value was determined as 2.13%. Regarding `COc1ccc(/C=N/Nc2cc(C)nc3ccc(OC)cc23)c(OC)c1`, the “hERG current change (%, negative = inhibition) at 10uM” value is listed as -50.1%.

`CSc1cccc(CN2CCCC(CNC(=O)c3ccc(F)cc3)C2)c1` (centres unmarked): the “hERG current change (%, negative = inhibition) at 10uM” value is given as -74.1%. Take `Cc1cc(C)nc(N2CCN(C(=O)CCC(=O)Nc3nnc(CC(C)C)s3)CC2)n1`: the “hERG current change (%, negative = inhibition) at 10uM” value stood at -6.7%. As for `COC(=O)c1ccc(NC(=O)CSc2nn3c(=O)c(C)nnc3s2)cc1`, the “hERG current change (%, negative = inhibition) at 10uM” value is 7.44%.

`CCCCNC(=O)CNC(=S)N(CCCN1CCOCC1)Cc1cccs1`: the “hERG current change (%, negative = inhibition) at 10uM” value is listed as -27.4%. Turning to `Cc1ccc2nsnc2c1S(=O)(=O)N1CCN(CCc2ccccc2)CC1`, the “hERG current change (%, negative = inhibition) at 10uM” value is recorded as -42.6%. On to `CN1C(=O)/C(=C2\SC(=S)N(C(CCC(=O)O)C(=O)O)C2=O)c2ccccc21` (centres unmarked), for which the “hERG current change (%, negative = inhibition) at 10uM” value is recorded as 13%. Turning to `CC(=O)N1CCN(C(=O)c2ccc3c(c2)OCCO3)CC1`, the “hERG current change (%, negative = inhibition) at 10uM” value was found to be 10.9%. Next, `Cc1nc(COc2ccc(C(=O)Nc3ccccc3N3CCOCC3)cc2)cs1`: -49.1%.

`CN1CCN(c2ccccc2NC(=O)c2cc(Br)ccc2Cl)CC1`: the “hERG current change (%, negative = inhibition) at 10uM” value is on record as -76.4%. As to `Cc1ccccc1NC(=O)N1CCC(C(=O)c2ccc(F)cc2)CC1`, the “hERG current change (%, negative = inhibition) at 10uM” value is -16.3%. As to `Cc1ccc(S(=O)(=O)N2CCCCC2)cc1C(=O)N(C)CCOc1ccccc1`, the “hERG current change (%, negative = inhibition) at 10uM” value amounted to -48%. As to `CCOC(=O)c1cnc2c(C)cccc2c1NCCc1ccc(OC)c(OC)c1`, the “hERG current change (%, negative = inhibition) at 10uM” value is -66.9%.

Consider `CCOC(=O)C1C(c2ccccc2O)NC(=O)NC1(O)C(F)(F)F` (centres unmarked), for which the “hERG current change (%, negative = inhibition) at 10uM” value is recorded as 16.9%. For `COc1ccc(OC)c(C(=O)c2coc3ccc(O)c(CN(C)C)c23)c1.Cl`, the “hERG current change (%, negative = inhibition) at 10uM” value came to -12.7%. Turning to `CC(C)[C@H]1CN=C2N(C[C@H](C)NC(=O)CCC3CCCCC3)[C@H](Cc3ccc(O)cc3)CN21`, the “hERG current change (%, negative = inhibition) at 10uM” value was -59.7%. In the case of `CC(C)Cn1c(SCC(=O)N2CCOCC2)nc2ccccc2c1=O`, the “hERG current change (%, negative = inhibition) at 10uM” value was -5.9%. On to `Cn1cc(/C=C(\NC(=O)c2ccccc2Cl)C(=O)NCCN2CCOCC2)c2ccccc21`, for which the “hERG current change (%, negative = inhibition) at 10uM” value is reported as -30%. For the compound `COc1cccc(CN2CCN(Cc3cccc(Oc4ccccc4)c3)CC2)c1OC.O=C(O)C(=O)O`, the “hERG current change (%, negative = inhibition) at 10uM” value was -21.7%. With `Cc1ccccc1N1C(=O)/C(=C/c2ccco2)C(=O)NC1=S`, the “hERG current change (%, negative = inhibition) at 10uM” value worked out at 16.5%. Regarding `COc1ccc(/C=N/OCC(=O)N2CC3(C)CC2CC(C)(C)C3)cc1` (centres unmarked), the “hERG current change (%, negative = inhibition) at 10uM” value is given as -56%. As to `CCOc1ccc(CN(C)CC(=O)Nc2cc(C)c(C)cc2[N+](=O)[O-])cc1.CN(C)C=O`, the “hERG current change (%, negative = inhibition) at 10uM” value amounted to 9.36%.
